From ChEMBL document CHEMBL4513216, “Probing the Open Global Health Chemical Diversity Library for Multistage-Active Starting Points for Next-Generation Antimalarials” (ACS Infect Dis, 2020) come the findings set out here.

About 2,700 (4%) of roughly 68,000 compounds showed an effect of 50% or more. This is one part of a sample in which strong results are shown more often than they occur.

This assay has as its system Plasmodium berghei. Description: Screen against P. berghei liver stage (PbLuc), transformed with Luciferase, at 2uM. Type of assay: functional, HepG2. As to conditions: tested at 2 uM.
Take `CC(=O)c1c(C)nn(S(=O)(=O)c2ccc(C)cc2)c1C`: the INHIBITION is 39.45%.
`O=C1NC2(CCN(Cc3cccs3)CC2)CC1c1ccncc1` (configuration not stated): the INHIBITION amounted to -13.79%.
For `Cc1ccc2c(c1)SCC(=O)N2CC(=O)N1CCCC1c1cc(C)no1` (configuration not stated), the INHIBITION is reported as 28.73%.
As for `CN1CCC(N(C)C(=O)CSc2ccc(F)c(F)c2)C1=O` (configuration not stated), the INHIBITION came out at -15.11%.
For `CN(C)CC(=O)N1Cc2nc(C(=O)N3CCCN(C)CC3)oc2C1` the value was 13.25%; for `Cc1cccc(C(=O)N2CC(Cc3nccc4ccn(C)c34)C2)n1`, -25.33%; for `COCCS(=O)(=O)NC(C)c1cccc(C)c1C` (configuration not stated), 16.38%.
For the molecule `Cc1[nH]c2ccc(C(=O)N3C[C@@H](O)[C@H](N4CCOCC4)C3)cc2c1C`, the INHIBITION is 21.97%.
Turning to `O=C(Cc1ccc(F)cc1)N1CCn2cc(Cn3cccn3)nc2C1`, the INHIBITION is -6.3%.
Turning to `O=C(c1cccc(NCCO)c1)N1CCOCC1`, the INHIBITION is 10.74%.
As for `CNS(=O)(=O)c1ccc(C(=O)NCCc2ccccn2)cc1`, the INHIBITION was 62.46%.
To `CCc1cnc(CNC(=O)NC2CC(C)(C)OC2(C)C)s1` (configuration not stated) belongs -1.45%; to `c1ccc2oc(CCCN3CCOC(Cn4cccn4)C3)nc2c1` (configuration not stated), 14.11%.
`Cn1nccc1-c1nc2c(cc1C(=O)O)CCN(CC1CC1)CC2`: the INHIBITION is 52.66%.
On to `CCCNc1ncc(CN2CCC3(CC2)CNC(=O)C3)cn1`, for which the INHIBITION is on record as 29.94%.
To `CCN(CC)c1ncc(Cl)c(C(=O)NC2CCc3nccn3C2)n1` (configuration not stated) belongs 59.56%; to `Cc1nn(C)c2nc(NC(C)c3nnn[nH]3)sc12` (configuration not stated), -16.31%.
For `CCNC(=O)NC1CCCN(c2ccc(C)cc2)C1=O` (configuration not stated), the INHIBITION is listed as 10.63%.
For `Cn1nc(Cn2cccc2)c2c1CN(Cc1ccsc1)C2`, the INHIBITION is reported as -6.88%.
To `COc1ccc(-n2nnnc2C(C)(C)Nc2ccc(C)cc2C)cc1` belongs 57%.
On to `Cc1oc(C(=O)O)cc1S(=O)(=O)Nc1cc(Cl)ccc1F`, for which the INHIBITION is reported as 16.64%.
Consider `Cc1ccc(N2CCC3(CCN(Cc4csc(C)n4)CC3)CC2)nn1`, for which the INHIBITION is listed as 18.91%.
Consider `CC(=O)N[C@H]1CCO[C@@H](c2cccc(NC(=O)c3ccc(=O)[nH]n3)c2)C1`, for which the INHIBITION was found to be -3.15%.
As to `CCOc1ccc(CNCC(O)c2ccccc2)cc1Cl` (configuration not stated), the INHIBITION is listed as 38.61%.
To `Cc1noc(C(C)N2CCN(Cc3nnc(C4CC4)o3)CC2)n1` (configuration not stated) belongs -4.99%.
To `CC(C)CN1CCc2[nH]cnc2C12CCN(C(=O)c1cnn(C)c1)CC2` belongs 51.14%; to `CCOC(=O)N1CCC(Oc2ccc(C(F)(F)F)cn2)CC1`, 30.98%; to `COc1ccc(C(=O)NC(CC(=O)O)c2cccs2)c(OC)c1` (configuration not stated), 7.01%.
With `CNC(=O)c1cc2c(nc1N(C)C)CCN(c1ncc(C)cn1)CC2`, the INHIBITION is on record as -37.2%.
On to `O=C(c1ccncc1)N1CCc2onc(CN3CCCC3)c2C1`, for which the INHIBITION is 37.35%.
Take `Cc1nc(CCN)cc(N(C)Cc2nc3ccc(F)cc3[nH]2)n1`: the INHIBITION is -3.87%.
In the case of `CCOC(C)c1noc(CN(C)C(=O)c2cc3ccccn3c2)n1` (configuration not stated), the INHIBITION is recorded as 52.08%.
Turning to `O=C(c1nc2sccn2c1-c1ncc[nH]1)N1CCCCC1`, the INHIBITION is given as -1.65%.
As for `Cc1cccc(N2CCN(CCNC(=O)C(C)n3cncn3)CC2)c1` (configuration not stated), the INHIBITION was 12.88%.
Consider `O=C(Cc1csc(-c2ccco2)n1)N1CCN(CCO)CC1`, for which the INHIBITION turned out to be -27.91%.
Regarding `Cn1cc(C(=O)CC2CCCN2C(=O)c2cncc3ccccc23)cn1` (configuration not stated), the INHIBITION is on record as 11.1%.
Consider `CC(C)C(=O)N1CCC2(CN(CC3CCCC3)C2)C1`, for which the INHIBITION is reported as 0.32%.
Regarding `c1cnc(-c2nc(CN3CCN(CC4CC4)CC3)cs2)nc1`, the INHIBITION is listed as 24.88%.
Take `CSC1=Nc2c(cnn2-c2ccc(C)cc2)C2=NCCCN12`: the INHIBITION is recorded as 44.7%.
For `O=C(c1cnccn1)N1C[C@@H]2OCC(=O)N(CC3CCCCC3)[C@@H]2C1` the value was -26.14%; for `CCc1ccc(CN2CCC3(CC2)C(=O)N(C)CCN3CC)cc1`, 47.42%; for `Cc1ccc2oc([C@H]3CCN(Cc4ccccc4)C3)nc2c1`, 45.22%.
For `Cn1c(CN2CCCCCC2)cc(=O)c(O)c1CN1CCCC1`, the INHIBITION is 29.19%.
Regarding `CC(C)(C)c1n[nH]cc1CNCC1CCN(C2CC2)C1` (configuration not stated), the INHIBITION is listed as 10.43%.
`Cc1nc(C2CCCN(C(=O)c3cccc4c3OCO4)C2)sc1C` (configuration not stated): the INHIBITION stood at 7.71%.
As to `COc1cc(CNc2cnn(CC(F)F)c2)ccc1O`, the INHIBITION was determined as 19.18%.
For `Cc1nc(C)c(CN(C)C2CCN(C(=O)OC(C)(C)C)CC2)s1`, the INHIBITION is recorded as 73.62%.
With `O=C(NC[C@H]1C[C@@H]2CN(C(=O)c3ccno3)C[C@@H]2O1)C1CCC1`, the INHIBITION is given as 55.52%.
For the molecule `c1ccc(-c2ncc(CN3CCCCC3CCn3cccn3)cn2)nc1` (configuration not stated), the INHIBITION amounted to 11.38%.
`Cc1nc(C2CCN(C(=O)c3cscn3)CC2)c2sccn12`: the INHIBITION is reported as 45.5%.
Take `Cc1nc(CCCNC(=O)C2CC(=O)N(C(C)(C)C)C2)sc1C` (configuration not stated): the INHIBITION was 13.87%.
For `COc1ccc(C)cc1CN(CC(N)=O)C(C)C`, the INHIBITION was 11.51%.
To `Cc1nc(CO[C@H]2CN(C(=O)c3cccn3C)[C@@H]3COC[C@H]23)cs1` belongs 36.75%; to `Cc1cnn(C2CN(CC(=O)N(C)Cc3ccc(C)o3)C2)c1`, 62.51%.
With `CN(C)C(=O)CS(=O)(=O)Cc1ccn(-c2cccc(F)c2)n1`, the INHIBITION is -19.29%.
`Cc1nnc(CN2CCOC(c3ccc(Cl)c(Cl)c3)C2)o1` (configuration not stated): the INHIBITION was found to be 38.67%.
For the molecule `Cc1cnn(CCNCc2c(C(C)C)nn(C)c2Cl)c1`, the INHIBITION is given as 31.81%.
For `O=C1CC(NS(=O)(=O)c2ccc(Br)cc2)CN1` (configuration not stated), the INHIBITION stood at 27.9%.
For the molecule `CN(CC(=O)N1CCC(COc2ccccc2)CC1)c1cnccn1`, the INHIBITION was determined as 52.47%.
In the case of `O=C(CN1C=Nc2ccccc2S1(=O)=O)NCC1CC1`, the INHIBITION is recorded as 66.2%.
On to `Cc1cccc(NCc2ncc(C(C)(C)C)o2)c1`, for which the INHIBITION came to 75.37%.
Take `O=C(Cc1cccs1)NCC1(O)CCSCC1`: the INHIBITION is recorded as 52.85%.
As for `CN(CC(=O)N1CC(C)(C)[C@@](C)(O)C1)Cc1ccncc1`, the INHIBITION came out at 32.07%.
For `Cc1ccc2nc(C(=O)N(C)[C@@H]3CC[C@@H](N4CCCC4)[C@@H]3O)cn2c1` the value was -18.64%; for `Cc1nnc([C@H]2C[C@H]3OCC[C@H]3N(S(=O)(=O)N(C)C)C2)o1`, 11.18%; for `CN(C)CCNC(=O)c1noc2c1CN(C(=O)N(C)C)CC2`, 59.76%.
As for `Cc1occc1C(=O)NCC(O)c1ccc(Cl)s1` (configuration not stated), the INHIBITION is 43.44%.
